# From PubChem BioAssay (NCATS)
# Inconclusive results are not listed. Entries that show only a call come without a potency. Activity calls are given as the source filed them. Calls follow the shape of the dose curve; as a rule, active = well fitted inhibition curve with a large enough effect; inconclusive = small, poorly fitted or top-dose-only effect; inactive = no such curve, though single readings can be large or run the other way.
# System: Zika virus NS2B-NS3 protease (linked construct)
# Assay: Primary screen NINDS Rhodamine qHTS for Zika virus inhibitors (AID 1347160); also: nearly all actives have a fitted effect of over 55% in size
# Details: purified NS2B-NS3 protease, Rhodamine110 substrate fluorescence; series mostly up to 57.1 µM
# Outline: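 Kinetic fluorescence (Ex 480 nm, Em 540 nm) over 15 min with 1.5 microM Rhodamine110 peptide and 25 nM linked protease.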
row,Structure (SMILES),Potency
1,COc1ccc(CCN(C)CCCOc2nsc(-c3ccccc3)n2)cc1OC,inactive
2,COc1ccc(-n2c(SCCCN3C(=O)c4cccc5cccc(c45)C3=O)nnc2-c2ccncc2)cc1,inactive
3,C=C1CCCC2(C)CCC(C(C)(C)OC3OC(C)C(O)C(O)C3OC(=O)/C(C)=C\C)CC12 (stereo not drawn),inactive
4,C/C=C(\C)C(=O)O[C@@H]1[C@@H](C)[C@]2(O)[C@@H]3C=C(C)C(=O)[C@H]3CC(CO)=C[C@H]2C2C(C)(C)[C@@]21OC(=O)C(C)CC (stereo partly drawn),inactive
5,FC(F)(F)c1ccccc1-c1cc(C(F)(F)F)c2nc(C3=NOC4(CCCCC4)C3)[nH]c2c1,inactive
6,CC1CCC/C=C/C(=O)c2c(O)cc(O)cc2CC(=O)O1 (stereo not drawn),inactive
7,NC(=O)N1CCC(CC(=O)N2CCC(C3c4ncc(Br)cc4CCc4cc(Cl)cc(Br)c43)CC2)CC1 (stereo not drawn),inactive
8,C=C1C(=O)O[C@@H]2/C=C(\C)CC/C=C(/C=O)[C@H](OC)[C@@H](OC(=O)C(C)C)[C@@H]12,inactive
9,CCc1ccc(-c2nc(CSCC(=O)NCCc3ccccc3)c(C)o2)cc1,inactive
10,C1=Cc2ccccc2C(=C2CCN(CCCCc3nn[nH]n3)CC2)c2ccccc21,inactive
11,C=C1C(=O)OC2/C=C(\C)CC/C=C(\C=O)C(OC)C(OC(=O)C(C)CC)C12 (stereo not drawn),inactive
12,Cc1[nH]c2ccccc2c1CCNC(=O)c1cccs1,inactive
13,CC(=O)O[C@@]12CO[C@@H]1C[C@H](O)[C@@]1(C)C(=O)[C@H](O)C3=C(C)[C@@H](OC(=O)[C@H](O)[C@@H](NC(=O)OC(C)(C)C)c4ccccc4)C[C@@](O)([C@@H](OC(=O)c4ccccc4)C12)C3(C)C (stereo partly drawn),inactive
